The test concerns Leishmania donovani. Put plainly: Leishmania intramacrophage assay. Format: functional, organism-based. Details: scale not given: in the data most compounds retested in dose-response had high values.

Hit rate of the full screen: of about 69,000 compounds, about 1,000 (1.4%) showed an effect of 50% or more. For the sample, strong results were picked, then their nearest neighbours and some compounds at random.

As for `Cc1nn(C)c(C)c1OCC(=O)NCC(O)Cc1ccccc1` (centres undefined), the “Percent Effect” value (30.3 µM, […]) is -11.07%.

For `CC(C)(C)CC(=O)NS(=O)(=O)c1ccc(F)cc1C(F)(F)F`, where the note is “30.3 µM, […]”, the “Percent Effect” value was determined as 3.58%.

For `CNS(=O)(=O)c1ccc(C(=O)N2CCCC2c2ccccc2C)o1` (centres undefined), the “Percent Effect” value (30 µM) came out at 17.32%.

As to `O=C(Cn1ccc2sccc2c1=O)NCCCc1ccccc1`, under “30.3 µM, […]”, the “Percent Effect” value amounted to 1.811%.

As to `Cc1cccc(CN2CCCC3(CCN(CC(=O)N(C)C)C3=O)C2)n1.O=C(O)C(F)(F)F` (centres undefined), the “Percent Effect” value (30.3 µM, […]) is recorded as -21.17%.

Consider `Cc1ccc(C(=O)Nc2ccc3c(c2)N(C)CCN(C)C3)c(=O)[nH]1`, for which the “Percent Effect” value (30.3 µM, […]) amounted to 4.534%.

For the compound `NC1(CN2CCCCC2)CCCCC1`, the “Percent Effect” value (30.3 µM, […]) is on record as -14.65%.

`Cc1nc(CN2CCCn3c(nc(Cn4cncn4)cc3=O)C2)cs1.O=C(O)C(F)(F)F`: the “Percent Effect” value (30.3 µM, […]) amounted to 16.7%.

As for `CCOC(=O)Cc1n[nH]c(-c2cncc(Br)c2)n1`, the “Percent Effect” value (30.3 µM, […]) was found to be 100.5%.

Consider `CCNC(=O)Cc1n[nH]c(-c2cncc(Br)c2)n1`, for which the “Percent Effect” value (30.3 µM, […]) is reported as -72.67%.

Regarding `CNC(=O)Cc1n[nH]c(-c2cncc(Br)c2)n1`, under “30.3 µM, […]”, the “Percent Effect” value is -1.104%.

For `Cc1oncc1C(=O)N1CCC(O)(CN2CCOCC2)C(C)(C)C1` (centres undefined), the “Percent Effect” value (30.3 µM, […]) was found to be 22.16%.

As for `COc1cccc(CN(C)Cc2nc3c(cnn3C)c(=O)[nH]2)c1OC`, the “Percent Effect” value (30.3 µM, […]) is listed as -6.431%.

Consider `COc1cc(NC2CCN(C3CCS(=O)(=O)CC3)CC2)ncn1`, for which, under “30.3 µM, […]”, the “Percent Effect” value worked out at 36.7%.

Consider `Cc1nc2[nH]cnc(Nc3ccn(C)n3)c-2n1`, for which the “Percent Effect” value (30.3 µM, […]) is on record as -6.289%.

Regarding `Cc1nc2[nH]cnc(Nc3cc(C)n(C)n3)c-2n1`, the “Percent Effect” value (30.3 µM, […]) is on record as 75.58%.

As for `Cc1nc2[nH]cnc(Nc3cnn(C)c3)c-2n1`, the “Percent Effect” value (30.3 µM, […]) amounted to 10.52%.

As for `CCSCCC(=O)Nc1ncn(CC(=O)NCc2ccccc2)n1`, under “30 µM, 30.03 µM”, the “Percent Effect” value was determined as 19.14%.

Turning to `O=C(c1c2c(N3CCOCC3)ncnc2n2ccccc12)N1CCCC1`, the “Percent Effect” value (30.3 µM, […]) is listed as 16.59%.

As to `CN(C)CCN1CCOCC2(CCCN(C(=O)c3ccoc3)C2)C1.O=C(O)C(F)(F)F.O=C(O)C(F)(F)F` (centres undefined), where the note is “30.3 µM, […]”, the “Percent Effect” value amounted to 9.003%.

As for `Cc1cc2cc(CNC3CCN(CC4CCOC4)CC3)oc2cc1C` (centres undefined), the “Percent Effect” value (30.3 µM, […]) was 70.06%.

As to `Cc1cc2cc(CNC3CCN(S(C)(=O)=O)CC3)oc2cc1C`, where the note is “30.3 µM, […]”, the “Percent Effect” value worked out at 23.07%.

Consider `Cc1cc2cc(CNC3CCN(CC(=O)N(C)C)CC3)oc2cc1C`, for which the “Percent Effect” value (30.3 µM, […]) came to 25.29%.

For `CNc1oc(-c2ccc(S(=O)(=O)N(C)C)o2)nc1C#N`, the “Percent Effect” value (30.3 µM, […]) is -4.203%.

As for `CN(C)S(=O)(=O)c1ccc(-c2nc(C#N)c(NC(C)(C)C)o2)o1.Cl`, the “Percent Effect” value (30.3 µM, […]) is 70.96%.

Consider `Cc1oc(-c2nc(C#N)c(NC3CC3)o2)cc1S(=O)(=O)N1CCCC1`, for which, for the setting “30.3 µM, […]”, the “Percent Effect” value is listed as 1.943%.

As for `CN(C)S(=O)(=O)c1ccc(-c2nc(C#N)c(NC3CCCCC3)o2)o1`, the “Percent Effect” value (30.3 µM, […]) is 54.54%.

With `CN(C)S(=O)(=O)c1ccc(-c2nc(C#N)c(NC3CC3)o2)o1`, where the note is “30.3 µM, […]”, the “Percent Effect” value is reported as 20.5%.

Take `CC(C)Nc1oc(-c2ccc(S(=O)(=O)N(C)C)o2)nc1C#N`: the “Percent Effect” value (30.3 µM, […]) was 16.53%.

For `Cc1ccc(N2C[C@H](C(=O)N3CCOCC3)[C@@H]3CCO[C@@H]3C2)nn1`, the “Percent Effect” value (30.3 µM, […]) is reported as 10.85%.

On to `O=C(O)C(F)(F)F.c1csc(CN2CCn3c(Cn4cncn4)cnc3C2)n1`, for which the “Percent Effect” value (30 µM, 30.03 µM) was 0.7173%.

`CC(C)(C)c1noc(CCCC(=O)N2CCCC(c3ccn[nH]3)C2)n1` (centres undefined): the “Percent Effect” value (30.3 µM, […]) is reported as -44.28%.

For `COc1cc(S(=O)(=O)N2CCCc3ccccc32)cc(C(=O)O)c1OC`, the “Percent Effect” value (30 µM, 30.03 µM) is listed as 1.897%.

For `Cc1c(C(=O)NCc2ccnc(OCC(F)(F)F)c2)cnn1C`, the “Percent Effect” value (30 µM) is listed as 34.3%.

Turning to `O=C(c1ccccn1)N1CCc2c(nc(N3CCCC3)[nH]c2=O)C1`, the “Percent Effect” value (30 µM, 30.03 µM) is on record as -2.348%.

For the compound `Cc1cnn(-c2cccc(N3CCN(c4cc(C)nc(C)n4)CC3)n2)c1`, where the note is “30.3 µM, […]”, the “Percent Effect” value is reported as -8.114%.

As for `Cc1cnn(-c2cccc(N3CCCCC3)n2)c1`, the “Percent Effect” value (30.3 µM, […]) was -15%.

In the case of `Cc1cnn(-c2cccc(N3CCCC3)n2)c1`, where the note is “30.3 µM, […]”, the “Percent Effect” value came to 88.75%.

For `c1c(CN2CCOCC2)nc2n1CCN(CC1CC1)C2`, the “Percent Effect” value (30.3 µM, […]) turned out to be 2.759%.

As to `CCc1csc(C2CCCN(C(=O)c3ccco3)C2)n1` (centres undefined), the “Percent Effect” value (30 µM) is listed as -22.84%.

On to `Cc1cccc(NS(=O)(=O)c2cc(C(=O)O)oc2C)c1`, for which, where the note is “30.3 µM, […]”, the “Percent Effect” value worked out at 8.685%.

Consider `CC(C)(C)NC(=O)c1ccn(COc2c(Cl)cccc2Cl)n1`, for which the “Percent Effect” value (30.3 µM, […]) is reported as 6.361%.

Turning to `CC(C)(C)NC(=O)c1ccn(COc2ccccc2Cl)n1`, where the note is “30.3 µM, […]”, the “Percent Effect” value is 62.54%.

On to `COC(=O)c1ccn(COc2ccccc2Cl)n1`, for which the “Percent Effect” value (30.3 µM, […]) is -5.219%.

As for `c1nc(N2CCOC(Cn3cncn3)C2)c2cc[nH]c2n1` (centres undefined), the “Percent Effect” value (30 µM) amounted to 24.06%.

Turning to `COCCN1CCCC(c2ncc(C(=O)N(C)C)c(C)n2)C1` (centres undefined), the “Percent Effect” value (30.3 µM, […]) is given as -9.482%.

Take `Cc1nc(NCC2CC2)nc2c1COCC21CCN(C(=O)C(C)(C)C)C1` (centres undefined): the “Percent Effect” value (30.3 µM, […]) is recorded as -5.86%.

`COCCC(=O)N1CCC2(COCc3c(C)nc(NCC4CC4)nc32)C1` (centres undefined): the “Percent Effect” value (30 µM, 30.03 µM) was determined as 4.108%.

Turning to `Cc1nc(NCC2CC2)nc2c1COCC21CCN(C(=O)NC(C)C)C1` (centres undefined), where the note is “30.3 µM, […]”, the “Percent Effect” value was found to be 52.42%.

For `Cn1ccnc1CN1CCC2(CC1)COC2.O=C(O)C(F)(F)F`, under “30.3 µM, […]”, the “Percent Effect” value was 21.73%.

Regarding `O=C(CN1CCC(c2ccccc2)CC1)NCc1cc2n(n1)CCNC2`, where the note is “30.3 µM, […]”, the “Percent Effect” value was found to be 55.19%.

For `O=C(CN1CC(c2ccccc2)CC1=O)NCc1cc2n(n1)CCNC2` (centres undefined), the “Percent Effect” value (30.3 µM, […]) is given as 29.23%.

As for `c1ccc(C2CCCN(Cc3cc4n(n3)CCNC4)CC2)cc1` (centres undefined), the “Percent Effect” value (30.3 µM, […]) is 58.47%.

With `O=C(CN1CCOc2ccccc2C1)NCc1cc2n(n1)CCNC2`, the “Percent Effect” value (30.3 µM, […]) is listed as 5.311%.

On to `CC(=O)N1CC[C@H]2OCC[C@@]2(C(=O)NCCc2ccccn2)C1.O=C(O)C(F)(F)F`, for which, under “30.3 µM, […]”, the “Percent Effect” value is -0.5887%.

Turning to `CNc1snc(C)c1C(=O)N1CCCC(n2cccn2)C1` (centres undefined), the “Percent Effect” value (30 µM) came out at 20.79%.

As for `N#Cc1ccccc1N1CCCN(C(=O)CCc2ccco2)CC1`, the “Percent Effect” value (30.3 µM, […]) is given as 17.14%.

For `CN(C(=O)C1(C#N)CCCCC1)c1nccs1`, the “Percent Effect” value (30.3 µM, […]) was determined as 12.59%.

On to `Cn1nc(Cn2ccnc2)c2c1CN(Cc1ccoc1)C2.O=C(O)C(F)(F)F.O=C(O)C(F)(F)F`, for which, under “30.3 µM, […]”, the “Percent Effect” value stood at 2.195%.

Regarding `Cn1nc(Cn2ccnc2)c2c1CN(C(=O)c1ccoc1)C2.O=C(O)C(F)(F)F`, the “Percent Effect” value (30.3 µM, […]) is on record as 54.37%.

For the compound `Cc1ccoc1C(=O)N1Cc2c(Cn3ccnc3)nn(C)c2C1.O=C(O)C(F)(F)F`, under “30.3 µM, […]”, the “Percent Effect” value was 12.09%.

Regarding `COCc1nc2n(n1)CCCC2Nc1nc(C)ns1` (centres undefined), the “Percent Effect” value (30.3 µM, […]) was -12.79%.

Regarding `O=C(CC1CCC2(CC1)CCN(Cc1nccs1)CC2)N1CC=CC1`, the “Percent Effect” value (30.3 µM, […]) was -13.52%.

As to `NC(=O)C(NC(=O)CCc1ccc(Cl)s1)c1ccccc1` (centres undefined), where the note is “30.3 µM, […]”, the “Percent Effect” value turned out to be 20.24%.

Take `NC(=O)C(NCc1ccc(Cl)s1)c1ccccc1` (centres undefined): the “Percent Effect” value (30.3 µM, […]) is recorded as 22.99%.

With `CC(C)(C)c1nc(CNc2ccccc2SCCC(N)=O)cs1`, the “Percent Effect” value (30.3 µM, […]) is -34.53%.

`CC(C)(C)c1ncc(CNc2ccccc2SCCC(N)=O)s1`: where the note is “30.3 µM, […]”, the “Percent Effect” value is -11.51%.

For the compound `NC(=O)CCSc1ccccc1NCc1ccc(Cl)s1`, the “Percent Effect” value (30.3 µM, […]) came to 57.16%.

In the case of `Cc1ccc(CNc2ccccc2SCCC(N)=O)s1`, the “Percent Effect” value (30.3 µM, […]) is 58.74%.

Values taken from ChEMBL document CHEMBL3988442, “University of Dundee, Small-Polar-MMV Screening Library” (2021).
